Bioassay records (PubChem BioAssay)
In the library only some 7.5% were active in any assay of this set; here they are far more common.
VP16 counter: inhibits Gal4-VP16 luciferase reporter, ROR gamma counter-screen; Drosophila S2 Gal4-VP16 UAS-luciferase, luminescence, 20 h; Potency, µM (titrated, usually from 53.6 µM), actives largely listed as inhibitors; 310,000 tested, 3.5% active; AID 2546;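 note: Gal4-VP16 expression switched on by copper sulfate through the metallothionein promoter; nearly all actives have a fitted effect of over 50% in size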
RORgamma inh: inhibitors of mouse ROR gamma transcriptional activity; P51450; Drosophila S2 Gal4-RORgamma UAS-luciferase reporter, 20 h; Potency, µM (highest dose often 53.6 µM), most hits filed as inhibitors; 310,000 tested, 5.4% active; note: nearly all actives have a fitted effect of over 60% in size
Target sequence (P51450 whole entry, looked up, the tested form may be a part): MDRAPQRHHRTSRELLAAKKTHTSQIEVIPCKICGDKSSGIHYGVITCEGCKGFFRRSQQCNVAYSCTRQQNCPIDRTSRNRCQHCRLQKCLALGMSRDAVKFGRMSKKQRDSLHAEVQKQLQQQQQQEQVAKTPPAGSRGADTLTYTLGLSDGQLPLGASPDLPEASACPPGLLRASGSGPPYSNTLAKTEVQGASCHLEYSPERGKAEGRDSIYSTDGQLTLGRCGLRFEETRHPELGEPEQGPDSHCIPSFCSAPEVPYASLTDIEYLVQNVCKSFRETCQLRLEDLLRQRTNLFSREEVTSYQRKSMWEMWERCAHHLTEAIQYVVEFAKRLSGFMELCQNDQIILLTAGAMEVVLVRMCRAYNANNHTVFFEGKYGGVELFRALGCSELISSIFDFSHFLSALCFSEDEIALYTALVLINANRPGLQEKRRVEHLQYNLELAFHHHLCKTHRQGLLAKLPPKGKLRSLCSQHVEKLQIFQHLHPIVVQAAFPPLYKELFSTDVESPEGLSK
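In this cell-based reporter format, copper sulfate (700 uM final) drives Gal4–ROR gamma fusion expression from a metallothionein promoter in Drosophila Schneider cells; compounds preincubated 1 hr, reporter read after 20 hr at ambient temperature.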
B2AR arrestin: recruits beta-arrestin to the human beta2-adrenergic receptor; beta-arrestin recruitment to beta2AR, cell-based reporter; Potency, µM (highest dose often 46.1 µM), hits mostly activators; 330,000 tested, 0.02% active; AID 492947; note: nearly all actives have a fitted effect of over 65% in size
TSHR antag: antagonists of human thyroid stimulating hormone receptor | TSHR-expressing cells, TSH-stimulated cAMP HTRF, 2 h; hits give low values | activity change, negative = inhibition, % at 11.5 µM | 330,000 tested, 0.2% active | AID 504810;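 active = activity change below a set negative limit, meaning inhibition stronger than a set level, cut at about -70% in these data; inconclusive = activity change between two set negative limits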
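Antagonism was scored as loss of TSH-driven cAMP in TSHR cells, stimulated with 4nM TSH (EC80) for 2 hours at 37 deg C and detected by homogeneous HTRF competition immunoassay.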
ELG1 DNA repair: inhibitors of ELG1-dependent DNA repair in HEK293T cells; 330,000 tested, 2.3% active; Potency, µM (highest dose often 46.1 µM), most hits filed as inhibitors; HEK293T ELG1-luciferase reporter, luminescence, 16 h; DNA damage induced by 5-fluorouridine; note: nearly all actives have a fitted effect of over 55% in size
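Luminescence from the luciferase reporter, measured 30 min after ONE-Glo reagent at room temperature, was the read-out. Beforehand, 2,000 cells per well were exposed for 16 hr at 37 °C to 5-fluorouridine together with compound or vehicle.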
Large screens that a line does not name were inactive. Unless noted, calls come from the whole dose curve; as a rule, active = well fitted curve in the direction sought with a large enough effect; inconclusive = small, poorly fitted or top-dose-only effect, or another doubt; inactive = no such curve, though single readings can be large; an effect the other way counts as inactive or inconclusive.

CCC(=O)Nc1ccc(-c2ccc(N3CCC(C)CC3)nn2)cc1	VP16 counter inconclusive, RORgamma inh 3.55µM, ELG1 DNA repair inconclusive
CC(=O)Nc1ccc(S(=O)(=O)NCCC(=O)Nc2cccc(Cl)c2)cc1	none
CCSc1nnc(NC(=O)CSc2c(Cl)cccc2Cl)s1	RORgamma inh 11µM
O=[N+]([O-])c1cccc(N/N=C/c2cccc(O)c2O)c1	ELG1 DNA repair inconclusive
O=C1CS/C(=N\NC(=O)c2ccccc2)N1	VP16 counter 15.8µM, RORgamma inh 2.82µM
CC(C)N=C1NN=C(c2ccc(Cl)c(Cl)c2)CS1	VP16 counter inconclusive, RORgamma inh 10µM, ELG1 DNA repair inconclusive
Cc1ccc(C(=O)Nc2ccc3c(c2)OCCO3)c(Cl)c1	VP16 counter 5µM, RORgamma inh 7.9µM, ELG1 DNA repair inconclusive
Cc1nnc(SC(C)C(=O)Nc2ncc(Cl)cc2Cl)n1Cc1ccccc1 (centres undefined)	VP16 counter 28µM, RORgamma inh inconclusive
c1ccc(-c2c(-c3ccccc3)n(Cc3ccco3)c3ncnc(NCCCn4ccnc4)c23)cc1	VP16 counter 15.8µM, ELG1 DNA repair inconclusive
CCN(CC)S(=O)(=O)c1cccc(-c2nnc(SC(C)C(=O)NCCC3=CCCCC3)o2)c1 (centres undefined)	ELG1 DNA repair 23.1µM
Cc1ccc(NC(=S)c2ccc3ccccc3n2)c(C)c1	VP16 counter 7.9µM, RORgamma inh 2µM, ELG1 DNA repair inconclusive
Cc1cc(O)c(Oc2cc(C)cc(O)c2O)c(O)c1	VP16 counter inconclusive, RORgamma inh 18µM
CCC(=O)NCc1nc2ccccc2n1Cc1ccccc1F	none
CCOC(=O)c1cnn(-c2nc(C)nc3sc4c(c23)CCC4)c1N	none
CC(C)N=C1NN=C(c2cccs2)CS1	RORgamma inh 13µM, ELG1 DNA repair inconclusive
Cc1ccc(C(=O)NC(C(=O)OCc2cn3cc(Cl)ccc3n2)C(C)C)cc1 (centres undefined)	none (no result: VP16 counter, RORgamma inh)
CC(N)COC(=O)C(CCCCN)NC(=O)Cc1c(-c2ccc3ccccc3c2)[nH]c2c1ccc1ccccc12 (centres undefined)	none (no result: B2AR arrestin, TSHR antag, ELG1 DNA repair)
CCCCOc1cccc(/C=C(\C#N)C(=O)NC2CC2)c1	RORgamma inh inconclusive
COc1cc2ccccc2cc1C(=O)Nc1sc2c(c1C(N)=O)CCN(C(C)C)C2	VP16 counter 18µM, RORgamma inh 13µM
CS(=O)(=O)Nc1cccc(-c2ccc3ncnc(N4CCOCC4)c3c2)c1	RORgamma inh inconclusive (no result: B2AR arrestin, TSHR antag, ELG1 DNA repair)
CC(C)c1nc2ccc(Br)cn2c1NC1CCCC1	VP16 counter inconclusive, RORgamma inh 7.1µM, ELG1 DNA repair inconclusive
COc1cc(CN2CCNC(=O)C2CC(=O)N(C)Cc2ncc[nH]2)cc(OC)c1 (centres undefined)	none
COc1ccc(OC)c(NC(=O)NCc2ccc(F)cc2)c1	none
COc1cccc(Cn2c(=O)c(CCc3ccccc3)nc3cnc(N4CCOCC4)nc32)c1	none (no result: B2AR arrestin, TSHR antag, ELG1 DNA repair)
CCCCCC(=O)N/N=C(\C)c1ccccn1	VP16 counter 0.56µM, RORgamma inh 0.35µM, ELG1 DNA repair inconclusive
COc1ccc(C(=O)CC(Nc2ccc([N+](=O)[O-])cc2)c2ccc(OC)cc2)cc1 (centres undefined)	none
COc1ccc(C(=O)Nc2cc(OC)ccc2OC)cc1	ELG1 DNA repair inconclusive
Cc1nn(C)c(C)c1/C=C(/C(=O)C(C)(C)C)n1cncn1	ELG1 DNA repair inconclusive
COc1ccc(NC(=O)n2ncc3c(C)cccc32)cc1OC	VP16 counter inconclusive, RORgamma inh 1.12µM, ELG1 DNA repair inconclusive
Fc1ccccc1-n1cc(-c2ccccc2)[nH]c1=S	VP16 counter 16µM, RORgamma inh 2.5µM, ELG1 DNA repair inconclusive
COc1ccc(OCC(=O)Nc2cccc(-c3nc4ccccc4o3)c2)cc1	ELG1 DNA repair inconclusive
COc1ccccc1N(C)S(=O)(=O)c1ccc(Cl)c(C(=O)NCc2ccco2)c1	ELG1 DNA repair 21µM (no result: VP16 counter, RORgamma inh)
O=C(Cl)c1c(Cl)cccc1Cl	none (no result: B2AR arrestin, TSHR antag, ELG1 DNA repair)
CCOC(=O)c1sc(NC(=O)c2cc3c(s2)CCC(C)C3)nc1C (centres undefined)	RORgamma inh 0.25µM, ELG1 DNA repair inconclusive
COc1ccc(-n2cc(-c3ccc(OC)c(OC)c3)[nH]c2=S)cc1	VP16 counter 10µM, RORgamma inh 2µM
